“And” between values parts separate entries of the source, which are not always exact repeats. Equal entries are not always repeated. In all, about 340,000 compounds went through this assay and about 8,500 (2.5%) were called active.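 The calls were made as follows: active = melting temperature shift of at least 10% of the positive control shift, at one fixed dose; inactive = the rest.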 Shown is part of a subset that was picked to be rich in actives.

For this experiment, the system named is Glutamate receptor ionotropic, NMDA 3A (GRIN3A) ligand-binding domain. The experiment is described as follows: NR3A LBD thermal stabilization by compounds – biophysical, differential scanning fluorimetry, uHTS, primary screen (AID 1259313). The settings on record: at 25 µM, hits give high values, 0% = protein alone, 100% = glycine-bound protein.
As for `Cc1ccc(NC(=O)Nc2ccccc2)c(Br)c1`, the Tm shift relative to glycine control is -0.75% (inactive). Take `COc1ccc(N2CCN(C(=O)[C@@H](NC(=O)c3cc(OC)cc(OC)c3)C(C)C)CC2)cc1`: the Tm shift relative to glycine control is -0.58% (inactive).

As for `COc1cc(/C=C/C(=O)OCC(=O)NCCCc2ccccc2)ccc1O`, the Tm shift relative to glycine control is -3.57% (inactive).

`Oc1cccc(C2c3[nH]c4ccccc4c3CCN2Cc2cnn(-c3ccccc3)c2)c1` (configuration not stated): the Tm shift relative to glycine control is 9.57% (inactive). Regarding `COc1ccc(C2c3[nH]c4ccccc4c3C[C@H]3C(=O)N(CC(C)C)CC(=O)N23)c(OC)c1` (some centres not stated), the Tm shift relative to glycine control is -1.75% (inactive). Regarding `CSCCC(NC(=O)c1ccccc1)C(=O)N1CCN(Cc2ccc(Cl)cc2)CC1` (configuration not stated), the Tm shift relative to glycine control is 18.1% (active). To `COc1ccc(C(=O)NNS(=O)(=O)c2ccc(C)cc2)cc1` belongs 9.89% (inactive); to `C/C(Cc1ccccc1)=N\NC(=O)CNC(=O)c1ccccc1Cl`, 0% (inactive). Turning to `CCCn1c(=O)c2c(C(F)(F)F)cc(-c3cccs3)nc2n(CCC)c1=O`, the Tm shift relative to glycine control is 0.77% (inactive).

As for `CC12CCC(C(=O)N(NC(=O)c3ccccc3O)C1=O)C2(C)C` (configuration not stated), the Tm shift relative to glycine control is 2.74% (inactive). `COc1cccc(CNC(=O)CCC2CCCN(Cc3ccc(OC(F)F)cc3)C2)c1` (configuration not stated): the Tm shift relative to glycine control was 1.06% (inactive). To `COc1ccc(C(CNC(=O)c2cccnc2SC)N2CCOCC2)cc1` (configuration not stated) belongs -0.34% (inactive).

Consider `CC1CCCN(S(=O)(=O)c2ccc(N(C(=O)c3cnccn3)C(C(=O)NC3CCCCC3)c3cccs3)cc2)C1` (configuration not stated), for which the Tm shift relative to glycine control was 1.68% (inactive). To `COc1cc(/C=C/C(=O)OCC(=O)NC2CC2)cc(OC)c1OC` belongs 3.83% (inactive); to `C#CCOCCOCCOCCNc1nc(N2CCN(C(=O)Cn3cc(CCO)nn3)CC2)nc(N2CCN(C(=O)Cn3cc(CCCN=C(N)N)nn3)CC2)n1`, 0% (inactive). For the compound `COC(=O)c1c(NC(=O)CN(c2ccc(C)c(C)c2)S(C)(=O)=O)sc2c1CCCC2`, the Tm shift relative to glycine control was -7.55% (inactive). On to `CCOC(=O)C1(Cc2cccc(OC)c2)CCCN(S(=O)(=O)c2cccnc2)C1` (configuration not stated), for which the Tm shift relative to glycine control is 0.32% (inactive). Take `O=C(COc1ccccc1F)Nc1nc(-c2ccccn2)cs1`: the Tm shift relative to glycine control is -41.9% (inactive). To `N#Cc1c(N)sc2c1CCN(C(=O)OCc1ccccc1)C2` belongs -2.92% (inactive); to `O=c1c2ccccc2nc2n1C(CSc1ccc(F)cc1)CN2` (configuration not stated), -3.8% (inactive); to `COc1ccc(NC(=O)COC(=O)c2ccc(NS(=O)(=O)/C=C/c3ccccc3)cc2)cc1`, 20.6% (active). To `Cc1nc2ccccc2c(=O)n1NC(=O)c1ccc(Cl)c([N+](=O)[O-])c1` belongs 0.49% (inactive). As for `Cc1c(/C=N\NC(=O)c2cc3ccccc3o2)c2ccccc2n1C`, the Tm shift relative to glycine control is 2.79% (inactive). Take `CC(C)C(C(=O)NCc1ccco1)N(CC1CCCO1)C(=O)CNS(=O)(=O)c1ccc(F)cc1` (configuration not stated): the Tm shift relative to glycine control is 0.85% (inactive). Consider `COc1ccc(NS(=O)(=O)c2ccc(NC(=O)c3ccc(N(C)S(C)(=O)=O)cc3)cc2)cc1`, for which the Tm shift relative to glycine control is -0.38% (inactive).

For the compound `O=C(CSc1nc2ccc([N+](=O)[O-])cc2[nH]1)c1ccc(Cl)cc1`, the Tm shift relative to glycine control was 18.5% (active). On to `O=C(CCNS(=O)(=O)c1ccc(Br)s1)NCc1ccccc1Cl`, for which the Tm shift relative to glycine control was -2.24% (inactive). Take `CCOC(=O)c1c(Cc2ccc(Cl)cc2)c[nH]c1C`: the Tm shift relative to glycine control was -13.2% (inactive). To `O=C(CCC(=O)Nc1ccccc1)N/N=C/c1ccccc1F` belongs 0.57% (inactive). To `C#C[C@]1(O)CC[C@H]2[C@@H]3CCC4=CC(=O)CC[C@@H]4[C@H]3CC[C@@]21CC` belongs 1.26% (inactive) and -0.79% (inactive); to `CSc1nsc(NC(=O)Nc2ccccc2)n1`, 19.7% (active); to `COc1ccc(S(=O)(=O)N2CCOCC2)cc1NC(=O)c1ccc(OCC(C)C)c(OC)c1`, 3.09% (inactive).

Regarding `O=C(COc1ccc([N+](=O)[O-])cc1)Nc1cccc(C(=O)Nc2ccccc2C(=O)O)c1`, the Tm shift relative to glycine control is 10.6% (active).

For the compound `N#Cc1cc([N+](=O)[O-])ccc1NC(=O)COC(=O)c1cnccn1`, the Tm shift relative to glycine control was 0.45% (inactive). Take `CCC(=O)N1CCc2cc(Br)c(S(=O)(=O)NCCN3CCCCC3CC)cc21` (configuration not stated): the Tm shift relative to glycine control is 12.6% (active). As to `COC(=O)[C@]1(Cc2ccccc2)N[C@H](CN(C)S(=O)(=O)c2ccc(OC(F)(F)F)cc2)[C@@H]2C(=O)N(C)C(=O)[C@@H]21`, the Tm shift relative to glycine control was -3.1% (inactive). On to `CC1CN(c2cc(=O)n(Cc3ccc(F)cc3)c(=O)[nH]2)CC(C)O1` (configuration not stated), for which the Tm shift relative to glycine control is -2.45% (inactive). To `O=C(Nc1ccc(Cl)cc1)N1CCc2[nH]c3ccccc3c2C1` belongs 250% (active); to `CCN(CC)c1ccc(C(=O)NNC(=O)CCc2nc3ccccc3c(=O)[nH]2)cc1`, -0.56% (inactive); to `O=C(NCCCN1CCOCC1)c1cc2c(s1)CCC2`, 1.5% (inactive).

With `O=S(=O)(NCc1ccc(Cl)cc1Cl)c1cccs1`, the Tm shift relative to glycine control was 1.65% (inactive).

As for `CCOc1ccc(NC(=O)c2cc(C)nc3ccccc23)cc1`, the Tm shift relative to glycine control is -0.84% (inactive). To `COC(=O)C(NS(=O)(=O)c1ccc(F)cc1)c1ccccc1` (configuration not stated) belongs 0% (inactive); to `CCOc1cc(/C=N/O)ccc1OCc1ccccc1F`, -0.35% (inactive); to `CCN(C(=O)CSc1nnc(-c2ccc(OC(F)F)cc2)n1N)C1CCS(=O)(=O)C1` (configuration not stated), 0.42% (inactive). To `COc1cccc(NC(=O)CSc2nnc(-c3cccnc3)o2)c1` belongs -0.43% (inactive); to `O=C1NN(c2ccccc2)C(=O)/C1=C/c1ccc(-c2cccc(C(=O)O)c2)o1`, -14.4% (inactive). Turning to `O=C(NC(=S)Nc1cccc2c(O)cccc12)c1cccc(Br)c1`, the Tm shift relative to glycine control was 23.1% (active). On to `O=C(OC1CCCCC1=O)c1cccc(S(=O)(=O)NCc2ccccc2)c1` (configuration not stated), for which the Tm shift relative to glycine control is -0.25% (inactive). To `Nc1ccc(S(=O)(=O)Nc2nccc(/C=C/c3ccc(Br)s3)n2)cc1` belongs 3.72% (inactive).

On to `COc1ccccc1-n1cnc2cc(NS(=O)(=O)c3ccccc3)ccc21`, for which the Tm shift relative to glycine control was 0.96% (inactive).

As for `Cc1nc(SCc2ccc(F)cc2)c([N+](=O)[O-])[nH]1`, the Tm shift relative to glycine control is 13.7% (active).

Regarding `NS(=O)(=O)c1ccc(CCNC(=S)Nc2ccc(S(N)(=O)=O)cc2)cc1`, the Tm shift relative to glycine control was 0.88% (inactive). As to `CCCCOP(=O)(c1ccc(N(C)C)cc1)C(O)c1cc(OC)ccc1OC` (configuration not stated), the Tm shift relative to glycine control is -0.74% (inactive). To `COc1ccc(/C=C2/C(=O)OCc3cc(OC)c(OC)cc32)c(OC)c1` belongs 24.2% (active); to `N#Cc1ccc(C2N=C(c3ccccc3)NO2)cc1` (configuration not stated), 0.19% (inactive); to `COc1cccc(OC)c1C(=O)OCC(=O)/C(C#N)=C(\C)N`, -2% (inactive).

Source of the values: PubChem BioAssay AID1259313 (Sanford-Burnham Center for Chemical Genomics, 2017).
